# Shown are actives, neighbours in structure and some others; about 2.3% of the full set was active somewhere.
# Nrf2 ARE act: Nrf2 pathway activation. AREc32 ARE-luciferase reporter (MCF7-derived line), luminescence, 24 h. Potency, µM (top dose mostly 46.1 µM), without a hit: at the top dose activation, hits mostly activators. actives 0.31% (n = 410,000). AID 624171; note: potency is the fitted concentration of half-maximal effect; % of control where 0% means no effect; nearly all actives have a fitted effect of over 65% in size
#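 Luciferase luminescence (Steady-Glo, 30 min at room temperature) served as the read-out of ARE activation in AREc32 cells treated with compounds for 24 hr at 37 deg C.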
# A549 tox: counter-screen for Nrf2 inhibitors: cytotoxicity in A549 cells; A549 ARE-Fluc cells, CellTiter-Fluor viability, 18-24 h; Potency, µM (top dose mostly 46 µM), for inactives: top-dose activity change, negative = cytotoxicity, usual class: inhibitors; actives 0.16% (n = 390,000); note: potency is the fitted concentration of half-maximal effect; % is set by controls: 0 for no effect and ±100 for the full control effect
#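 A549 ARE-Fluc cells in 5% FBS OPTI-MEM, 5000 cells/well, rested 2 h then exposed to compounds in concentration-response for 18-24 h at 37 °C. Viability by CellTiter-Fluor fluorescence (Ex 405/Em 525) after 30 min; luciferase luminescence (BugLite, 15 min, RT) read afterwards.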
# IL-2 act: activators of IL-2; actives 0.065% (n = 360,000); IL-2 activation reporter assay, cell-based qHTS; stimulated with anti-CD3/CD4/CD28 beads; in transgenic mouse T cells; activation, % (series mostly up to about 46 µM); in the data active = activation above about 50%; inconclusive = mostly about 30% to 49%; note: 0% is about no effect
#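 EGFP and DsRed fluorescence is measured by plate cytometry in unstimulated transgenic mouse T cells exposed to compound for 60 minutes, then stimulated 18 hours at 37 degrees C with anti-CD3/anti-CD4 beads plus anti-CD28.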
# Nrf2 inh: Nrf2 pathway inhibition; A549 ARE-Fluc reporter, luciferase luminescence, 18-24 h; Potency, µM (series often up to 46 µM), for the others: at the highest dose activity change, negative = inhibition, usual class: inhibitors; actives 2.1% (n = 360,000); note: potency is the fitted concentration of half-maximal effect; % is set by controls: 0 for no effect and ±100 for the full control effect; nearly all actives have a fitted effect of over 60% in size
#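 Two sequential reads on A549 ARE_Fluc cells exposed to compound for 18-24 h: a CellTiter-Fluor fluorescence read for viability, then a luciferase luminescence read for Nrf2/ARE activity.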
# Starred values were filed as active, the others as inactive; ? = inconclusive; nt = not tested or not shown; ! = repeats disagree; [ ] = another dose, or the depositor's remark. Unless noted, calls come from the whole dose curve; as a rule, active = well fitted curve in the direction sought with a large enough effect; inconclusive = small, poorly fitted or top-dose-only effect, or another doubt; inactive = no such curve, though single readings can be large; an effect the other way counts as inactive or inconclusive.
SMILES,Nrf2 ARE act,A549 tox,IL-2 act,Nrf2 inh
COc1ccc(C2c3c(n(Cc4ccccc4)cnc3=N)Oc3ccc4ccccc4c32)cc1OC (configuration not stated),nt,-7.2%,nt,3.4%
Cc1nn(Cc2c(Cl)cccc2Cl)c(C)c1NC(=O)c1cn(-c2ccccc2)nc1-c1ccccc1,-1.6%,13µM*,-1.3,11.6µM*
O=C(NCC1OCCc2ccccc21)c1ccco1 (configuration not stated),11.2µM*,4.3%,-0.2,?
COc1ccc(S(=O)(=O)N/N=C\c2ccc3c(c2)OCO3)c(OC)c1,0.3%,-6.7%,-2.9,10.3µM*
O=[N+]([O-])c1cccc(N=Nc2ccc(O)cc2O)c1,?,?,-0.5,?
Cc1ccc(-c2cc(C(=O)NNC(=O)c3csc(N4CCOCC4)n3)c3ccccc3n2)cc1,12.9%,-18.6%,0.1,20.6µM*
CCCCc1cc(=O)oc2cc(OCC(=O)NCc3ccccn3)ccc12,0.2%,2.3%,-2.3,9.6%
CN(C(=O)c1ccc(NC(=O)Cc2cccc(NC(=O)C3CCCN(C(=O)CCc4ccccc4)C3)c2)cc1)C1CCCC1 (configuration not stated),4.4%,-14.6%,-2.2,14.6µM*
COc1cc(C(=O)Nc2ccc3oc(-c4cccnc4)nc3c2)cc(OC)c1OC,0.1%,-2.3%,-4.8,?
COc1ccc(/C=C/C(=O)N2CCC(c3nc4ccccc4o3)CC2)cc1,0.0%,-0.1%,nt,?
Cc1cccc(NC(=O)CSc2nc(COc3ccccc3)nc3ccccc23)c1C,0.1%,?,1.3,25.9µM*
COc1ccc(C2c3c(ncn(CCc4ccccc4)c3=N)Oc3ccc4ccccc4c32)cc1OC (configuration not stated),nt,-13.6%,nt,-6.4%
Cc1ccc(-c2nn(C)c(=O)c3ccccc23)cc1S(=O)(=O)NCCCN(C)C,5.6%,-5.7%,nt,-0.8%
O=C(Nc1ccncc1)c1cccc(S(=O)(=O)N2CCCC2)c1,0.2%,-18.8%,-0.7,8.2µM*
C=CCOC(=O)c1cn(CC)c2nc(C)ccc2c1=O,0.3%,1.0%,-0.9,8.7%
O=C(COc1ccccc1)Nc1nnc2n1CCS2,-0.8%,-0.2%,nt,nt
CCC(c1nnnn1CCc1ccccc1)N(Cc1ccco1)Cc1cc2c(C)ccc(C)c2[nH]c1=O (configuration not stated),4.0%,?,-0.4,18.4µM*
COc1ccc(-n2nc3c(N4CCCC(C(=O)NCc5ccccc5C)C4)nnc(C)c3c2C)cc1 (configuration not stated),-2.9%,18.4µM*,nt,20.6µM*
CCCCOC(=O)c1ccc(N=Nc2c(C)c(C#N)c(O)[nH]c2=O)cc1,10.9%,-11.7%,106.6*,-5.9%
COc1ccc(NC(=O)CSc2nc3ccccc3n2CC(=O)N(C)C2CCCCC2)cc1,4.5%,1.9%,nt,nt
O=C(CCl)Nc1nc(-c2ccco2)c(-c2ccco2)s1,11.2µM*,-3.6%,2.0,-4.1%
CC1Cc2cc(-c3csc(NC(=O)Cc4ccccc4)n3)ccc2N1S(C)(=O)=O (configuration not stated),5.5%,-24.3%,2.7,14.6µM*
COc1cc(F)c(S(=O)(=O)N2CCN(S(=O)(=O)c3cccc(N)c3)CC2)c(F)c1,nt,2.1%,nt,0.1%
Cn1c(NC(=O)/C=C/c2ccccc2)cc(=O)n(C)c1=O,7.08µM*,-2.3%,-0.1,?
O=C(NCC(c1ccc2c(c1)OCO2)N1CCOCC1)c1c(F)cccc1F (configuration not stated),1.1%,7.6%,nt,nt
SMILES,Nrf2 ARE act,A549 tox,IL-2 act,Nrf2 inh
COc1ccc(C2Nc3ccccc3C(=O)N2Cc2ccccc2Cl)cc1COc1ccc(NC(C)=O)cc1 (configuration not stated),nt,-2.5%,nt,-9.9%
Cc1ccc(C(=O)CSc2nc(C)cc(C)c2C(=O)Nc2cccc(C)c2)cc1,7.6%,0.3%,nt,-6.4%
Cc1ccc(C(=O)c2cccc(N)c2)cc1C,-1.8%,-0.4%,-0.3,5.8µM*
Cc1cccc(N2CCN(C(=O)c3cc4cc(F)ccc4[nH]3)CC2)c1C,7.08µM*,-4.4%,-0.9,17.8%
O=C(Nc1ccc(Cl)cc1)Nc1ccccn1,10µM*,-3.7%,0.0,?
CCOc1ccc(NC(=O)CN(C)C(=O)CCCOc2ccc(Cl)c(C)c2)cc1OCC,2.9%,?,-3.9,20.6µM*
CCOC(=O)C1=C(CN2CCN(c3ccccc3F)CC2)NC(=O)NC1c1ccc(OC)cc1 (configuration not stated),-0.3%,-21.3%,nt,18.4µM*
Cc1cccc(OCCn2c(NC(=O)c3ccco3)nc3ccccc32)c1,4.9%,-4.3%,0.0,18.4µM*
O=c1c2ccccc2nc(-c2ccccc2)n1Cc1ccc(Cl)cc1,-0.5%,0.3%,-1.4,15.0%
Cc1c(C)n(CCc2ccccc2)c2ncnc(NN)c12,2.0%,-0.4%,-2.0,0.3%
O=C(NCC(c1ccc(Cl)cc1)N1CCCCC1)c1ccccc1 (configuration not stated),0.2%,-0.9%,nt,15.9%
Cc1nc2c(-c3ccccc3)c(C)[nH]n2c(=O)c1Cc1ccccc1,-0.6%,-17.6%,1.1,?
COC(=O)c1ccc(NC(=O)C2CCN(C(=O)c3cc(OC)c(OC)c(OC)c3)CC2)cc1,-0.5%,-6.2%,1.7,4.9%
O=C1CCCCC1Nc1ccc2ccccc2c1 (configuration not stated),5.1%,?,-0.6,18.4µM*
CCN(Cc1ccccc1)c1ccc(N=Nc2nn(C)c(C)c2[N+](=O)[O-])cc1,4.1%,16.4µM*,0.5,-24.7%
COC(=O)C(C)N(C(=O)c1cccc2ccccc12)c1c(C)cccc1C (configuration not stated),-1.6%,-11.1%,-4.4,18.4µM*
O=C(Nc1sc2c(c1C(=O)NCC1CCCO1)CCCC2)c1cccs1 (configuration not stated),4.5%,-14.4%,-0.1,20.6µM*
CC1CCN(C(=O)CSc2nnc3c(n2)[nH]c2ccccc23)CC1,0.4%,-24.5%,-2.9,8.2µM*
COc1cc2cc3c(N)c(C(=O)NCc4ccco4)sc3nc2cc1OC,?,-8.1%,0.1,nt
Cc1ccc(CCNC(=O)c2sc3nc4n(c(=O)c3c2C)CCCC4)cc1,5.3%,-0.5%,nt,-2.2%
CC(C)(C)c1ccc(C(=O)NCCc2csc3nc(-c4ccccc4F)nn23)cc1,7.3%,-0.1%,nt,nt
CCN(CC)c1ccc(C(=O)NCc2nc3cccnc3n2Cc2ccc(C)cc2)cc1,2.3%,-4.7%,nt,nt
O=[S+]([O-])(c1ccc2c(c1)OCCO2)N1CCN([S+](=O)([O-])c2c(O)cc(F)cc2F)CC1,nt,-3.2%,nt,-10.4%
O=C(c1ccc(S(=O)(=O)Cc2cc(F)ccc2F)c([N+](=O)[O-])c1)N1CCCC1,8.91µM*,-3.5%,-5.1,?
COc1ccc(C(C)=O)cc1CSc1nnc(Nc2ccccc2)s1,3.8%,-24.3%,0.8,23.1µM*
CCc1cccc(C)c1NC(=O)CN(C)S(=O)(=O)c1cccc2nsnc12,-0.4%,0.4%,nt,4.5%
O=C(NN1C(=O)C2C(c3ccccc3)C=CC(c3ccccc3)C2C1=O)c1ccccc1 (configuration not stated),4.6%,0.2%,-2.4,-21.9%

# Assay outcomes (PubChem)
